Results on 40 compounds are retold here after PubChem BioAssay (NCATS).

Inconclusive results are not listed. Entries that show only a call come without a potency. Calls of active or inactive are those of the source. The call rests on the fitted dose curve; in most records, active means well fitted inhibition curve with a large enough effect; inconclusive means small, poorly fitted or top-dose-only effect; inactive means flat fitted curve, though single readings scatter.
Potency means the concentration at half of the fitted maximal effect.

For the first assay, the system named is Dd2. Briefly: qHTS profiling for inhibitors of Plasmodium falciparum proliferation (AID 504749). Further: nearly all actives have a fitted effect of over 60% in size. The settings on record: P. falciparum in erythrocytes, SYBR Green DNA, 72 h; series mostly up to 28.7 µM. A digest of the protocol:
(§1)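 SYBR Green fluorescence (ex 485 nm, em 535 nm) reports parasite DNA after 72 h compound exposure of infected red cells at 0.3% parasitemia, 2.5% hematocrit; signal normalized to 0.29 uM artemisinin and vehicle wells.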
A general note: Quantitative high-throughput screening tests each substance at several concentrations.
Regarding `CC(C)(C)CC(C)(C)c1ccc(O)c(-n2nc3ccccc3n2)c1`, the Potency is 12.6 µM (active).
The same measure, in the same setting: the entry for `CC(C)=CCOc1ccc(/C=C/C(=O)c2ccc(OCC=C(C)C)cc2OCC(=O)O)cc1` is “inactive”; for `CN1CCN(C2=Nc3cc(F)ccc3Cc3ccccc32)CC1` it is 14.1 µM (active); for `Cc1ccc2c(Br)cc(Br)c(O)c2n1` it is 11.2 µM (active).
On the same count and under the same terms, the result for `CNCCCCOc1ccccc1Cc1ccccc1` reads 2.51 µM (active); that for `Oc1c(Cl)cc(Cl)c(Cl)c1Cc1c(O)c(Cl)cc(Cl)c1Cl`, 12.6 µM (active); that for `COC(=O)C(c1ccccc1Cl)N1CCc2sccc2C1` (stereo not drawn), “inactive”.
On the same count and under the same terms, the result for `CN(C)CCN1C(=O)c2ccccc2N(C)c2ccccc21` reads 11.2 µM (active).
For `CN(C)CCOC(c1ccc(Cl)cc1)c1ccccn1` (stereo not drawn), the Potency is 4.47 µM (active).
Still for that read-out and setting: the result for `COc1cc(O)c(C(=O)c2ccccc2)cc1S(=O)(=O)O` reads “inactive”; that for `CCN(CC)CCOc1ccc2c(c1)C(=O)c1cc(OCCN(CC)CC)ccc1-2`, 12.6 µM (active); that for `Cc1cc2c(OCC(CNC(C)(C)C)OC(=O)c3ccccc3)cccc2[nH]1` (stereo not drawn), 3.98 µM (active).
The same measure, in the same setting: the result for `CCN(CC)CCOC(=O)C1(c2ccccc2)CCCC1` reads 8.91 µM (active); that for `O=C(O)CCc1nc2ccccc2[nH]1`, 0.0007 µM (active); that for `CN1CCN(c2c(F)cc3c(=O)c(C(=O)O)cn4c3c2SCC4)CC1`, 10 µM (active).
On the same count and under the same terms, the figure for `CCN(CC)CCOc1ccccc1C(=O)CCc1ccccc1` is 4.47 µM (active); for `C[N+]1(C)CCC(=C(c2ccccc2)c2ccccc2)CC1` it is “inactive”.
`CC1CCc2c(N3CCC(O)CC3)c(F)cc3c(=O)c(C(=O)O)cn1c23` (stereo not drawn): the Potency entry is “inactive”.
Turning to `O=[N+]([O-])c1cccc(S(=O)(=O)NCCNS(=O)(=O)c2cccc([N+](=O)[O-])c2)c1`, the Potency result was “inactive”.
Still for that read-out and setting: the result for `CC(C)(Cc1c[nH]c2ccccc12)NCC(O)COc1ccccc1C#N` (stereo not drawn) reads 12.6 µM (active); that for `CCCCCCCCCCCCOCCOCCOCCOCCOCCOCCOCCOCCOCCO`, 12.6 µM (active); that for `CN1CCC(OC(c2ccccc2)c2ccccc2)CC1`, 3.98 µM (active).
Consider `O=C(CN1CCN(Cc2ccc3c(c2)OCO3)CC1)N1c2ccccc2Sc2ccccc21`, for which the Potency is 11.2 µM (active).
On the same count and under the same terms, the result for `C#C[C@]1(OC(C)=O)CC[C@H]2[C@@H]3CCC4=C/C(=N/O)CC[C@@H]4[C@H]3CC[C@@]21CC` reads “inactive”.
As for `OC(C#CCN1CCCC1)(c1ccccc1)c1ccccc1`, the Potency is 8.91 µM (active).

A further assay concerns ECU. The description is as above. As to conditions: P. falciparum in erythrocytes, SYBR Green DNA, 72 h; series mostly up to 28.7 µM. The gist of the method: as §1
Turning to `CC(C)=CCOc1ccc(/C=C/C(=O)c2ccc(OCC=C(C)C)cc2OCC(=O)O)cc1`, the Potency entry was “inactive”.
On the same count and under the same terms, the entry for `CN1CCN(C2=Nc3cc(F)ccc3Cc3ccccc32)CC1` is “inactive”; for `CC[N+](C)(CC)CCOC(=O)C(O)(c1ccccc1)C1CCCCC1` (stereo not drawn) it is “inactive”; for `NCCNc1cccc2ccccc12` it is “inactive”.
As for `CO[C@]12C[C@@H](COC(=O)c3cncc(Br)c3)CN(C)[C@@H]1Cc1cn(C)c3cccc2c13`, the Potency entry is “inactive”.
Still for that read-out and setting: the entry for `CN1CCN(c2cc3c(cc2F)c(=O)c(C(=O)O)cn3-c2ccc(F)cc2)CC1` is “inactive”; for `CC(=O)O[C@H]1C[C@@H]2CC[C@@H]3[C@H](CC[C@@]4(C)[C@H]3C[C@H]([N+]3(C)CCCCC3)[C@@H]4OC(C)=O)[C@@]2(C)C[C@@H]1N1CCCCC1` it is “inactive”; for `Oc1c(Cl)cc(Cl)c(Cl)c1Cc1c(O)c(Cl)cc(Cl)c1Cl` it is 12.6 µM (active).
The same measure, in the same setting: the entry for `CCOCCn1c(N2CCCN(C)CC2)nc2ccccc21` is “inactive”; for `CN(C)CCN1C(=O)c2ccccc2N(C)c2ccccc21` it is “inactive”; for `CN(C)CCOC(c1ccc(Cl)cc1)c1ccccn1` (stereo not drawn) it is “inactive”.
With `CCN(CC)CCOc1ccc2c(c1)C(=O)c1cc(OCCN(CC)CC)ccc1-2`, the Potency is 8.91 µM (active).
Regarding `Cc1cc2c(OCC(CNC(C)(C)C)OC(=O)c3ccccc3)cccc2[nH]1` (stereo not drawn), the Potency result is “inactive”.
Same read-out and setting: the result for `CCN(CC)CCOC(=O)C1(c2ccccc2)CCCC1` reads “inactive”; that for `NC(=O)C1(N2CCCCC2)CCN(CCCC(=O)c2ccc(F)cc2)CC1`, “inactive”.
The same measure, in the same setting: the result for `O=C(NC1CCN(CCc2c[nH]c3ccccc23)CC1)c1ccccc1` reads “inactive”; that for `CCC(C(=O)OCCOCCN(CC)CC)c1ccccc1` (stereo not drawn), “inactive”; that for `CCN(CC)CCOc1ccccc1C(=O)CCc1ccccc1`, “inactive”.
With `C[N+]1(C)CCC(=C(c2ccccc2)c2ccccc2)CC1`, the Potency result is “inactive”.
On the same count and under the same terms, the result for `CN1CCN(C2=Nc3ccccc3Sc3ccc(Cl)cc32)CC1` reads “inactive”.
The same measure, in the same setting: the result for `CC1CCc2c(N3CCC(O)CC3)c(F)cc3c(=O)c(C(=O)O)cn1c23` (stereo not drawn) reads “inactive”; that for `CN1CCC(OC(c2ccccc2)c2ccccc2)CC1`, “inactive”.
In the case of `C#C[C@]1(OC(C)=O)CC[C@H]2[C@@H]3CCC4=C/C(=N/O)CC[C@@H]4[C@H]3CC[C@@]21CC`, the Potency entry is “inactive”.

The subject of another assay is FAB9. The assay is described as above. As to conditions: P. falciparum in erythrocytes, SYBR Green DNA, 72 h; series mostly up to 28.7 µM. The gist of the method:
as §1
For the compound `CC(C)=CCOc1ccc(/C=C/C(=O)c2ccc(OCC=C(C)C)cc2OCC(=O)O)cc1`, the Potency entry was “inactive”.
On the same count and under the same terms, the entry for `Cc1ccc(-c2ncc(Cl)cc2-c2ccc(S(C)(=O)=O)cc2)cn1` is “inactive”; for `CC(=O)O[C@]1(C(C)=O)CC[C@H]2[C@@H]3C=C(Cl)C4=CC(=O)CC[C@]4(C)[C@H]3CC[C@@]21C` it is “inactive”; for `CN1CCN(C2=Nc3cc(F)ccc3Cc3ccccc32)CC1` it is “inactive”.
On the same count and under the same terms, the entry for `CC[N+](C)(CC)CCOC(=O)C(O)(c1ccccc1)C1CCCCC1` (stereo not drawn) is “inactive”; for `NCCNc1cccc2ccccc12` it is “inactive”; for `CNCCCCOc1ccccc1Cc1ccccc1` it is “inactive”.
Take `O=S(c1cc(Cl)cc(Cl)c1O)c1cc(Cl)cc(Cl)c1O`: the Potency was 0.0224 µM (active).
For `CO[C@]12C[C@@H](COC(=O)c3cncc(Br)c3)CN(C)[C@@H]1Cc1cn(C)c3cccc2c13`, the Potency result is “inactive”.
As for `CN1CCN(c2cc3c(cc2F)c(=O)c(C(=O)O)cn3-c2ccc(F)cc2)CC1`, the Potency entry was “inactive”.
The same measure, in the same setting: the entry for `CC(=O)O[C@H]1C[C@@H]2CC[C@@H]3[C@H](CC[C@@]4(C)[C@H]3C[C@H]([N+]3(C)CCCCC3)[C@@H]4OC(C)=O)[C@@]2(C)C[C@@H]1N1CCCCC1` is “inactive”; for `Oc1c(Cl)cc(Cl)c(Cl)c1Cc1c(O)c(Cl)cc(Cl)c1Cl` it is “inactive”; for `CCOCCn1c(N2CCCN(C)CC2)nc2ccccc21` it is “inactive”.
The same measure, in the same setting: the result for `COC(=O)C(c1ccccc1Cl)N1CCc2sccc2C1` (stereo not drawn) reads “inactive”.
For `CN(C)CCN1C(=O)c2ccccc2N(C)c2ccccc21`, the Potency result was “inactive”.
On the same count and under the same terms, the entry for `CN(C)CCOC(c1ccc(Cl)cc1)c1ccccn1` (stereo not drawn) is “inactive”; for `COc1cc(O)c(C(=O)c2ccccc2)cc1S(=O)(=O)O` it is “inactive”.
The same measure, in the same setting: the entry for `Cc1cc2c(OCC(CNC(C)(C)C)OC(=O)c3ccccc3)cccc2[nH]1` (stereo not drawn) is “inactive”; for `COc1ccc(C(=O)c2ccccc2)c(O)c1` it is “inactive”; for `CCN(CC)CCOC(=O)C1(c2ccccc2)CCCC1` it is “inactive”.
Same read-out and setting: the result for `NC1CCN(c2nc3c(cc2F)c(=O)c(C(=O)O)cn3-c2ccc(F)cc2F)C1` (stereo not drawn) reads “inactive”; that for `NC(=O)C1(N2CCCCC2)CCN(CCCC(=O)c2ccc(F)cc2)CC1`, “inactive”.
As to `O=C(NC1CCN(CCc2c[nH]c3ccccc23)CC1)c1ccccc1`, the Potency entry is “inactive”.
On the same count and under the same terms, the entry for `CCC(C(=O)OCCOCCN(CC)CC)c1ccccc1` (stereo not drawn) is “inactive”; for `CN1CCN(c2c(F)cc3c(=O)c(C(=O)O)cn4c3c2SCC4)CC1` it is “inactive”; for `CCN(CC)CCOc1ccccc1C(=O)CCc1ccccc1` it is “inactive”.
Regarding `CN1CCN(C2=Nc3ccccc3Sc3ccc(Cl)cc32)CC1`, the Potency result was “inactive”.
Same read-out and setting: the result for `CC1CCc2c(N3CCC(O)CC3)c(F)cc3c(=O)c(C(=O)O)cn1c23` (stereo not drawn) reads “inactive”; that for `O=[N+]([O-])c1cccc(S(=O)(=O)NCCNS(=O)(=O)c2cccc([N+](=O)[O-])c2)c1`, “inactive”.
The same measure, in the same setting: the entry for `CC(C)(Cc1c[nH]c2ccccc12)NCC(O)COc1ccccc1C#N` (stereo not drawn) is “inactive”.
Same read-out and setting: the result for `CCCCCCCCCCCCOCCOCCOCCOCCOCCOCCOCCOCCOCCO` reads “inactive”; that for `CN1CCC(OC(c2ccccc2)c2ccccc2)CC1`, “inactive”; that for `O=C(CN1CCN(Cc2ccc3c(c2)OCO3)CC1)N1c2ccccc2Sc2ccccc21`, “inactive”.
`C#C[C@]1(OC(C)=O)CC[C@H]2[C@@H]3CCC4=C/C(=N/O)CC[C@@H]4[C@H]3CC[C@@]21CC`: the Potency entry is “inactive”.
Same read-out and setting: the entry for `OC(C#CCN1CCCC1)(c1ccccc1)c1ccccc1` is “inactive”.
